Assay outcomes from PubChem BioAssay.
MITF inh: blocks MITF activity. inhibition, % (no concentration beside the values). 37,000 compounds, 0.28% hits. TRPM1 promoter luciferase, luminescence, 24 h; in the data active means inhibition above about 85%; inconclusive means no clear call, values can overlap the other calls; inactive means below about 68%;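 further: human melanocyte line stably carrying TRPM1 promoter luciferase reporter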
Hedgehog inh: blocks Sonic Hedgehog signaling; Shh-LIGHT2 Gli-luciferase reporter, 30 h; inhibition, % (no concentration beside the values); 22,000 compounds, 2.1% hits; AID 2313;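 active means mean inhibition across valid replicates above about 65%, limit read from the data; inconclusive means mean under the limit, yet half or more replicates past it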;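 further: pathway switched on by Shh-conditioned medium diluted 1 in 25 in low serum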
NOMO-1 viab: STK33 inhibitor candidate reducing NOMO-1 cell viability | NOMO-1 AML viability, CellTiter-Glo luminescence, 72 h | inhibition, % (concentration not given with the values) | 37,000 compounds, 7.5% hits | AID 2330; in the data active means inhibition above about 80%; inconclusive means no clear call, values can overlap the other calls
Starred values were filed as active, the others as inactive. Most compounds without a hit are left out; they make up all but 7.9% or so of the library.

For CCOC(=O)c1cc(-c2ccc(Cl)cc2)[nH]c(=O)c1C#N the results were MITF inh 7, Hedgehog inh 9 and NOMO-1 viab -13.
For COc1cc(OC)cc(C2C(C#N)=C(N)Oc3n[nH]c(-c4cccnc4)c32)c1 (stereo not given) the results were MITF inh 4 and NOMO-1 viab 1.
`C[C@H]1CN([C@@H](C)CO)C(=O)c2cc(NS(=O)(=O)c3ccccc3)ccc2O[C@H]1CN(C)Cc1ccc(C(=O)Nc2ccccc2N)cc1` gave MITF inh 5 and NOMO-1 viab inconclusive.
Screening CCn1c(SCC(=O)Nc2cc(Cl)ccc2Cl)nnc1-c1ccc(Cl)cc1 returned MITF inh 6 and NOMO-1 viab -29.
For C=C1C(=O)O[C@@H]2[C@H]3C(=C)[C@@H](O[C@@H]4O[C@H](CO)[C@@H](O)[C@H](O)[C@H]4O)C[C@H]3C(=C)C[C@@H](O)[C@@H]12 the results were MITF inh 5, Hedgehog inh 27 and NOMO-1 viab 7.
Screening C[C@H](CO)N1C[C@H](C)[C@@H](CN(C)Cc2ccc(Oc3ccccc3)cc2)Oc2c(NC(=O)Nc3ccc(F)cc3)cccc2C1=O returned MITF inh 18, Hedgehog inh inconclusive and NOMO-1 viab 99*.
Screening O=C(CC1NCCNC1=O)Nc1ccccc1[N+](=O)[O-] (stereo not given) returned MITF inh -6 and NOMO-1 viab 12.
For CCOC(=O)CSc1ncc(-c2ccccc2)nn1 the results were MITF inh -23 and NOMO-1 viab -22.
`CO[C@H]1C[C@@H]2CC[C@@H](C)[C@@](O)(O2)C(=O)C(=O)N2CCCC[C@H]2C(=O)O[C@H]([C@H](C)C[C@@H]2CC[C@@H](O)[C@H](OC)C2)CC(=O)[C@H](C)/C=C(\C)[C@@H](O)[C@@H](OC)C(=O)[C@H](C)C[C@H](C)/C=C/C=C/C=C\1C` gave MITF inh 62, Hedgehog inh 2 and NOMO-1 viab 131*.
C[C@@H]1CN([C@@H](C)CO)C(=O)c2cc(NC(=O)Cc3ccccc3)ccc2O[C@H]1CN(C)Cc1ccc(C(=O)Nc2ccccc2N)cc1 was read as MITF inh -12 and NOMO-1 viab inconclusive.
COc1ccc(OCC(=O)Nc2ccc(OC)cc2[N+](=O)[O-])cc1 was read as MITF inh -38 and NOMO-1 viab -11.
`COc1ccc(NC(=O)Nc2ccc3c(c2)CC(=O)N([C@H](C)CO)C[C@H](C)[C@H](CN(C)Cc2ccc(Oc4ccccc4)cc2)O3)cc1` gave MITF inh 11, Hedgehog inh -6 and NOMO-1 viab inconclusive.
For COc1ccc(-c2cc(=O)c3c(O)c(OC)c(O)c(OC)c3o2)cc1 the results were MITF inh -43, Hedgehog inh -21 and NOMO-1 viab 1.
O=C(O)c1ccc2nc(CCc3nc4ccc(C(=O)O)cc4[nH]3)[nH]c2c1 was read as MITF inh -11 and NOMO-1 viab 5.
`CC(C)NC(=O)Nc1ccc2c(c1)CC(=O)N([C@@H](C)CO)C[C@H](C)[C@H](CN(C)Cc1ccc(Oc3ccccc3)cc1)O2` gave MITF inh -25, Hedgehog inh inconclusive and NOMO-1 viab 4.
`COc1ccc2c(c1OC)C(=O)OC2[C@H]1c2c(cc3c(c2OC)OCO3)CCN1C` (stereo not given in full) gave MITF inh -2, Hedgehog inh -38 and NOMO-1 viab 37.
Screening C[C@@H]1CCCCO[C@@H](CN(C)Cc2ccccc2)[C@@H](C)CN([C@H](C)CO)C(=O)c2cc(NC(=O)CCCCCC(=O)Nc3ccccc3N)ccc2O1 returned MITF inh -7 and NOMO-1 viab 54.
O=C(NCCCN1CCOCC1)c1cc2cc([N+](=O)[O-])ccc2oc1=O was read as MITF inh -34 and NOMO-1 viab 19.
O=C(CSc1nc2sc3c(c2c(=O)n1Cc1ccccc1)CCCCC3)c1ccccc1 was read as MITF inh 4 and NOMO-1 viab inconclusive.
Screening COC(=O)c1c(NC(=O)C2CC(=O)NN2Cc2ccccc2)sc2c1CCC(C)C2 (stereo not given) returned MITF inh 67 and NOMO-1 viab 109*.
C[C@H](CO)N1C[C@H](C)[C@H](CN(C)Cc2ccc(Oc3ccccc3)cc2)Oc2ccc(NC(=O)Nc3ccc(F)cc3)cc2C1=O was read as MITF inh 3, Hedgehog inh 11 and NOMO-1 viab 66.
`O=C1CC(SCc2ccc(Cl)cc2)C(=O)N1c1ccc(Br)cc1` (stereo not given) gave MITF inh 4, Hedgehog inh 94* and NOMO-1 viab 12.
`O=C(CSc1ccc(F)cc1Cl)C12CC3CC(CC(C3)C1)C2` gave MITF inh -9, Hedgehog inh -7 and NOMO-1 viab 39.
For Cc1cc(Oc2coc3cc(OCC(=O)Nc4ccccc4F)ccc3c2=O)cc(C)c1Cl the results were MITF inh 78 and NOMO-1 viab 44.
`C[C@@H]1CCCCO[C@H](CN(C)S(=O)(=O)c2ccc(Cl)cc2)[C@@H](C)CN([C@H](C)CO)C(=O)c2cc(NS(=O)(=O)c3ccc(Cl)cc3)ccc2O1` gave MITF inh 36, Hedgehog inh 14 and NOMO-1 viab 20.
CN[C@H]1CC[C@@H](c2ccc(Cl)c(Cl)c2)c2ccccc21 was read as MITF inh 7 and NOMO-1 viab 107*.
Screening O=C(CN1CCOCC1)Nc1sc2c(c1C(=O)Nc1ccc(Br)cc1)CCCC2 returned MITF inh 22 and NOMO-1 viab -12.
Screening C/C=C(\C)C(=O)O[C@H]1[C@H](OC(C)=O)[C@@]2(CO)C(CC1(C)C)C1=CCC3[C@@]4(C)CC[C@H](O[C@@H]5O[C@H](C(=O)O)[C@@H](O)[C@H](O[C@@H]6O[C@H](CO)[C@H](O)[C@H](O)[C@H]6O[C@@H]6O[C@@H](C)[C@H](O)[C@@H](O)[C@H]6O)[C@H]5O[C@@H]5O[C@H](CO)[C@@H](O)[C@H](O)[C@H]5O)C(C)(C)C4CC[C@@]3(C)[C@]1(C)C[C@H]2O (stereo not given in full) returned Hedgehog inh 111*.
For C[C@@H]1CN([C@H](C)CO)C(=O)Cc2cc(NS(=O)(=O)c3ccc(Cl)cc3)ccc2O[C@H]1CN(C)CC1CCCCC1 the results were MITF inh 5, Hedgehog inh -58 and NOMO-1 viab 127*.
